From PubChem BioAssay (NCI)
About 79,000 compounds went through this panel and 15% of them were active in at least one assay; those are over-represented in the sample as a whole. Unmarked numbers belong to inactive results. Calls of active or inactive are those of the source. Rule as the data show it: active = growth inhibition above about 70%; inactive = the rest.

Test: NCI Yeast Anticancer Drug Screen. Data for the rad50 strain (AID 155);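 also: 0% = growth of vehicle-only cultures of the same strain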
Conditions: S. cerevisiae rad50 strain growth inhibition; at 50.0 µM; hits give high values
How it was run: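 Relative growth inhibition (compound vs vehicle) was measured in yeast with a defined repair-gene alteration.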
Compound `C=CC(=O)N1C/C(=C\c2ccc(F)cc2)C(=O)/C(=C/c2ccc(F)cc2)C1` has a growth inhibition of 52%. In the case of `CCOc1ccc2c(c1)n([O-])c1ccccc1[n+]2=O`, the growth inhibition is reported as 56%. For `O=C(/C(Cl)=N/O)c1ccccc1`, the growth inhibition was 98.8% (active). `O=C(NC1CCN(Cc2ccccc2)CC1)c1ccc(I)cc1` gave a growth inhibition of 68%. Compound `O=C1c2ccccc2CCC1C(O)(C(F)(F)F)C(F)(F)F` (stereo not given) has a growth inhibition of -5.3%. Compound `O=C(C(=O)n1ncc(Cl)c(Cl)c1=O)n1ncc(Cl)c(Cl)c1=O` has a growth inhibition of 18.6%. In the case of `OC1OCC(OCc2ccccc2)C(OCc2ccccc2)C1OCc1ccccc1` (stereo not given), the growth inhibition is reported as 97.4% (active). With `CN1CCC(OC(=O)c2ccc3ncccc3c2)CC1` the growth inhibition was 34.6%. With `CCC(c1ccc(O)cc1)C(CC)c1ccc(OCC(N)=O)cc1` (stereo not given) the growth inhibition was 90.1% (active). With `CCCCCCCC(=O)O[C@H]1[C@H]2[C@@H](CC1(C)C)C(=O)[C@]13O[C@H]1C(=O)[C@]1(CO1)[C@]23C` the growth inhibition was 91% (active). `CN1CCCN(C)C1c1cc([N+](=O)[O-])ccc1O` showed a growth inhibition of 49.5%. With `CCOC(=O)C[n+]1c(C)sc2ccccc21` the growth inhibition was 78.4% (active). In the case of `O=C(O)C(CCc1cccc2ccccc12)c1ccccc1` (stereo not given), the growth inhibition is reported as 99.6% (active). For `O=C1C(Cl)=C(Cl)C(=O)C2CC=CCC12` (stereo not given), the growth inhibition was 99.3% (active). For `Nc1n[nH]c(=O)c2cccnc12`, the growth inhibition was 0.7%. Work on `OC(CBr)c1cc(-c2ccccc2)nc2ccccc12` (stereo not given) yielded a growth inhibition of -5.25%. Work on `O=C(O)CCCc1ccc2c(c1)CC1(C2)Cc2ccc(CCCC(=O)O)cc2C1` yielded a growth inhibition of -38%. For `CC1=Nc2ccccc2/C1=C\c1c(C)[nH]c2ccccc12`, the growth inhibition was 83% (active). `CC(=O)C(C(=N)C#N)C(=O)Nc1ccccc1` (stereo not given) showed a growth inhibition of -6.9%. With `COc1ccc2nc3cc(Cl)ccc3c(NCCC[N+](C)(C)CCCCCCCCCC[N+](C)(C)CCCNc3c4ccc(Cl)cc4nc4ccc(OC)cc34)c2c1` the growth inhibition was 96% (active). In the case of `Oc1cc(Cl)cc2c1-c1ccc(Cl)cc1C2O` (stereo not given), the growth inhibition is reported as 95.2% (active). With `CC1(C)OC(=O)C(=NNc2ccccc2[N+](=O)[O-])C(=O)O1` the growth inhibition was -6.9%. In the case of `Clc1ccc(OCC2CO2)c(Cl)c1` (stereo not given), the growth inhibition is reported as 96.6% (active). With `O=c1ccc([N+](=O)[O-])c[nH]1.[Ag]` the growth inhibition was 99.5% (active). In the case of `O=C1CSC(c2c[nH]c3ccccc23)N1c1cccc(Cl)c1` (stereo not given), the growth inhibition is reported as 85.8% (active). For `Fc1cccc(NC(=S)SCc2ccco2)c1`, the growth inhibition was 97.7% (active). In the case of `S=c1[nH]nc(SCc2ccc(Cl)c(Cl)c2)c2[nH]cnc12`, the growth inhibition is reported as 1.45%. For `Cc1c(Cl)cccc1NC(=O)/C(Cl)=C(\Cl)C(=O)O`, the growth inhibition was 99.5% (active). With `Nc1ccc2ccc3cccc4ccc1c2c34` the growth inhibition was 90.3% (active). With `O=C(C(/C=N/C(=S)NCc1ccccc1)=C(/O)c1ccccc1)c1ccccc1` the growth inhibition was 98.8% (active). For `C/C(=N\NC(=S)Nc1ccc(Cl)cc1)c1nc2ncccc2[nH]1`, the growth inhibition was 89.8% (active). In the case of `O=C(/C=C\c1ccc(Cl)c(Cl)c1)c1cccs1`, the growth inhibition is reported as 58.9%. In the case of `CC12CC(O)C3C(CCC4CCCCC43C)C1CC/C2=N/O` (stereo not given), the growth inhibition is reported as 86.6% (active). With `CCCn1cc2c(SC)nc(SC)nc2n1` the growth inhibition was 98.1% (active). For `Cc1ccc(C2(O)c3ccccc3-c3ccccc32)cc1`, the growth inhibition was 99.2% (active). In the case of `C=CCc1ccc2c(C)cc[n+](C)c2c1O`, the growth inhibition is reported as 100% (active). `COC(=O)c1nc(NC#N)[nH]c(=O)c1CCCCCc1cnc(NC#N)nc1` gave a growth inhibition of -2.4%. In the case of `Cc1c2cnccc2c(C)c2c1c1ccccc1n2CCOC(=O)c1ccccc1`, the growth inhibition is reported as 96.4% (active). `C/C(=N/O)c1ccc2c(c1)C(C)c1ccccc1-2` (stereo not given) gave a growth inhibition of 35.2%. For `Oc1ccc2ccccc2c1I`, the growth inhibition was 91.2% (active).
